This is part of a sample that, as a whole, favours compounds with a hit. Of some 83,000 tested, about 20% had one in any assay.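 Step 1: grow cells in 96-well plates. Step 2: add test compound at a single concentration. Step 3: incubate 48 h. Step 4: record percent growth.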 A number with no mark means an inactive call. Active and inactive are the calls of the source. Rule for the calls: active = growth percent below 10; inactive = the rest.

The values that follow come from PubChem BioAssay (NCI).

Test systems include SK-MEL-2 melanoma; EKVX NSCLC; SN12C renal; UO-31 renal; TK-10 renal; ACHN renal; CAKI-1 renal; A498 renal; CCRF-CEM leukemia; MOLT-4 leukemia; SR leukemia; RPMI-8226 leukemia; OVCAR-8 ovarian; OVCAR-5 ovarian; OVCAR-4 ovarian; SK-OV-3 ovarian; IGROV1 ovarian; OVCAR-3 ovarian; HS 578T breast; NCI/ADR-RES ovarian.
What all share (assay): NCI-60 one-dose screen, 48 h (100 = growth as untreated, 0 = no growth, -100 = all killed)
Common to all, as to settings: 10 µM unless noted

`CC1=C2[C@@H](CC1)[C@]1(C)O[C@@](C(C)C)(C[C@H]1OC(=O)CO)[C@H]2OC(=O)CCCc1ccccc1`: the growth is 66.8% in the assay with SK-MEL-2 melanoma; 94.1% in the assay on EKVX NSCLC; 54.9% with SN12C renal; 39.6% with UO-31 renal; 88.4% with TK-10 renal; 56.7% with ACHN renal. Further, the growth is 59.8% in the assay with CAKI-1 renal; 59.3% with A498 renal; 31.8% in the assay with CCRF-CEM leukemia; 23.5% in the assay on MOLT-4 leukemia; 76.1% in the assay with SR leukemia; 22.7% in the assay with RPMI-8226 leukemia. For the same molecule, the growth with OVCAR-8 ovarian is 35.4%; with OVCAR-5 ovarian it was 100%; in the assay on OVCAR-4 ovarian, 80%; in the assay with SK-OV-3 ovarian, 105%; in the assay on IGROV1 ovarian, 62.8%; in the assay with OVCAR-3 ovarian, 61.3%. The growth was -4.02% (active) with HS 578T breast and 44.8% with NCI/ADR-RES ovarian.
`C#CCOc1ccc(C2=NN(CCCC)C3N=C(Cl)c4ncn(CCCC)c4N23)cc1OCC#C` (stereo not given): the growth in the assay on SK-MEL-2 melanoma is 101%; with EKVX NSCLC it was 85.2%; with SN12C renal, 91.4%; with UO-31 renal it was 62.5%; in the assay on TK-10 renal it was 97.8%; in the assay with ACHN renal, 87.4%. The growth with CAKI-1 renal is 74.3%; in the assay on A498 renal it was 73%; in the assay with CCRF-CEM leukemia it was 78.2%; in the assay with MOLT-4 leukemia, 65.3%; in the assay with SR leukemia it was 79.1%; in the assay with RPMI-8226 leukemia, 85.2%. The growth was 85.9% with OVCAR-8 ovarian; 93.6% in the assay on OVCAR-5 ovarian; 86.2% in the assay with OVCAR-4 ovarian; 92.3% in the assay on SK-OV-3 ovarian; 99.2% with IGROV1 ovarian; 97.2% in the assay with OVCAR-3 ovarian. The growth was 80.6% with HS 578T breast and 83% in the assay on NCI/ADR-RES ovarian.
`CN1CCN(Cc2ccc(NC(=O)c3cncc(C#Cc4cnc(N)c5ncccc45)c3)cc2Cl)CC1`: the growth was 56.5% in the assay on SK-MEL-2 melanoma; 106% with EKVX NSCLC; 92.5% in the assay with SN12C renal; 64.7% with UO-31 renal; 104% with TK-10 renal; 41.8% with ACHN renal. Further, the growth with CAKI-1 renal is 73.5%; in the assay with A498 renal it was 104%; in the assay with CCRF-CEM leukemia it was -2.07% (active); in the assay with MOLT-4 leukemia, 83%; with SR leukemia, -1.93% (active); with RPMI-8226 leukemia, 73.1%. Further, the growth was 101% in the assay on OVCAR-8 ovarian; 95.1% with OVCAR-5 ovarian; 104% in the assay on OVCAR-4 ovarian; 109% in the assay with SK-OV-3 ovarian; 110% in the assay with IGROV1 ovarian; 116% with OVCAR-3 ovarian. In addition, the growth with HS 578T breast was 80.1%; in the assay with NCI/ADR-RES ovarian, 74.9%.
For `CCOC(=O)CC1CSC(N/N=C(/C)c2cccc(C(F)(F)F)c2)=N1` (stereo not given), the growth in the assay with SK-MEL-2 melanoma was 123%; with EKVX NSCLC, 89.3%; with SN12C renal, 103%; with UO-31 renal it was 80.2%; in the assay with TK-10 renal, 95.8%; in the assay with ACHN renal it was 106%. Further, the growth with CAKI-1 renal is 91.6%; with A498 renal, 97.4%; with CCRF-CEM leukemia, 104%; with MOLT-4 leukemia it was 95.8%; with SR leukemia, 99.6%; with RPMI-8226 leukemia, 111%. For the same molecule, the growth in the assay with OVCAR-8 ovarian was 102%; in the assay on OVCAR-5 ovarian it was 105%; with OVCAR-4 ovarian, 94.1%; in the assay on SK-OV-3 ovarian it was 96.1%; in the assay with IGROV1 ovarian, 94.5%; in the assay on OVCAR-3 ovarian, 105%. Also, the growth in the assay on HS 578T breast and with NCI/ADR-RES ovarian was 101% each time.
As to `O=C1C(Nc2ccc(Br)cc2)=C(I)C(=O)c2ncccc21`, the growth was 79.2% in the assay with SK-MEL-2 melanoma; 77.6% in the assay with EKVX NSCLC; 1.34% (active) with SN12C renal; -38.4% (active) with UO-31 renal; 70.7% in the assay with TK-10 renal; -20.1% (active) in the assay on ACHN renal. The growth with CAKI-1 renal was 18.6%; in the assay on A498 renal, 96%; in the assay with CCRF-CEM leukemia, 8.63% (active); with MOLT-4 leukemia, -2.02% (active); in the assay with SR leukemia, 4.58% (active); in the assay on RPMI-8226 leukemia, 6.59% (active). For the same molecule, the growth was 2.71% (active) with OVCAR-8 ovarian; 73.5% in the assay on OVCAR-5 ovarian; -95.6% (active) in the assay with OVCAR-4 ovarian; 83.9% with SK-OV-3 ovarian; -56.7% (active) with IGROV1 ovarian; -85.3% (active) in the assay with OVCAR-3 ovarian. Further, the growth is 40.7% in the assay with HS 578T breast and 1.39% (active) in the assay with NCI/ADR-RES ovarian.
`CNC1=C(Br)C(=O)c2c(C(=O)OC)c(C)nc(C)c2C1=O`: the growth in the assay on SK-MEL-2 melanoma is 52.1%; in the assay with EKVX NSCLC, 79.3%; in the assay with SN12C renal it was 45.4%; in the assay on UO-31 renal, 77.4%; in the assay with TK-10 renal, 132%; in the assay on ACHN renal, 72%. The growth is 68.2% with CAKI-1 renal; 93.1% in the assay on A498 renal; 77.3% with CCRF-CEM leukemia; 79.8% with MOLT-4 leukemia; 86.5% in the assay with SR leukemia; 75.8% in the assay with RPMI-8226 leukemia. The growth is 38.7% in the assay with OVCAR-8 ovarian; 97.3% with OVCAR-5 ovarian; 35.4% with OVCAR-4 ovarian; 116% with SK-OV-3 ovarian; 67.6% with IGROV1 ovarian; 1.75% (active) in the assay on OVCAR-3 ovarian. For the same molecule, the growth is 72.4% in the assay with HS 578T breast and 74.7% in the assay on NCI/ADR-RES ovarian.
For `Cc1nc2ccccc2c(/C=C/c2ccc(Br)cc2)c1C(=O)/C=C/c1ccccc1`, the growth in the assay with SK-MEL-2 melanoma is -4.28% (active); in the assay with EKVX NSCLC, 26.1%; with SN12C renal, 10.8%; in the assay with UO-31 renal, -74.2% (active); in the assay on TK-10 renal it was 21.2%; in the assay on ACHN renal it was 6.36% (active). Also, the growth was 4.36% (active) in the assay on CAKI-1 renal; 18% with A498 renal; 6.02% (active) with CCRF-CEM leukemia; 7.65% (active) with MOLT-4 leukemia; 13.6% with SR leukemia; -8.25% (active) with RPMI-8226 leukemia. Besides, the growth with OVCAR-8 ovarian was 2.21% (active); in the assay with OVCAR-5 ovarian, -18% (active); with OVCAR-4 ovarian it was 12.5%; with SK-OV-3 ovarian, 49.4%; with IGROV1 ovarian it was -7.6% (active); in the assay with OVCAR-3 ovarian it was -72.1% (active). Further, the growth is 25.9% with HS 578T breast and -2.99% (active) in the assay with NCI/ADR-RES ovarian.
In the case of `CCOC(=O)/C(=C/c1ccc([N+](=O)[O-])cc1)C(=O)c1ccccc1`, the growth with SK-MEL-2 melanoma is 53.9%; in the assay with EKVX NSCLC, 103%; in the assay with SN12C renal it was 79.3%; in the assay on UO-31 renal it was -14.3% (active); with TK-10 renal it was 20.7%; with ACHN renal, -7.93% (active). Moreover, the growth is 81.6% with CAKI-1 renal; 83.5% in the assay on A498 renal; 6.25% (active) in the assay on CCRF-CEM leukemia; 4.35% (active) in the assay with MOLT-4 leukemia; 4.07% (active) with SR leukemia; -13% (active) in the assay with RPMI-8226 leukemia. In addition, the growth is 41.5% in the assay with OVCAR-8 ovarian; 41.7% in the assay on OVCAR-5 ovarian; 76% in the assay on OVCAR-4 ovarian; 102% with SK-OV-3 ovarian; 42.5% in the assay on IGROV1 ovarian; 58.4% in the assay on OVCAR-3 ovarian. The values for the growth in the assay on HS 578T breast and in the assay on NCI/ADR-RES ovarian were 33.2% and 25.7%, respectively.
